Whole data set: some 33,000 sequences, median “E-score (-0.5 to 0.5)” near -0.017, cut for the highest 2% near 0.3. The full list was thinned out, with the highest values kept by preference.
What follows are sequences tested against T1, Sut1 (UniProt P53032) (assay: PBM E-score (8-mer binding enrichment) (E-score (-0.5 to 0.5)); higher = stronger / more preferred TF binding). Settings: protein concentration: 200 nM; construct: GST-full length.
T1 sequence: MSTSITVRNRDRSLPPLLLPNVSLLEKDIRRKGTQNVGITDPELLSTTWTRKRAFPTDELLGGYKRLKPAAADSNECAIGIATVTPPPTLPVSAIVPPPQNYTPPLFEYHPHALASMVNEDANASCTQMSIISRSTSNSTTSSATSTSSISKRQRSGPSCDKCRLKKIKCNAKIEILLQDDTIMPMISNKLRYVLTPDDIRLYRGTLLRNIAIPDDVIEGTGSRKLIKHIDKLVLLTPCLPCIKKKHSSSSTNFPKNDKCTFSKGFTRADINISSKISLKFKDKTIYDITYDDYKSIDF
Procedure: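 Universal 'all 10-mer' protein binding microarrays (Agilent AMADID 015681) probed with GST-tagged S. cerevisiae TFs (full-length or DBD) made by in vitro transcription/translation (PURExpress), about 100-200 nM. Bound TF was detected with fluorescent anti-GST. Each ungapped 8-mer (which stands for itself and its reverse complement) is scored by the PBM enrichment score (E-score), a modified Wilcoxon-Mann-Whitney statistic from -0.5 to +0.5, computed with the Universal PBM Analysis Suite. Scale: above 0.35 generally sequence-specific binding.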

Row | Sequence | PBM E-score
1 | ATTTATCA | 0.229
2 | CTGAGATC | -0.209
3 | AAATAATG | 0.297
4 | TGTGTAAA | 0.194
5 | GGCTCCCA | -0.12
6 | GGACTTGA | 0.339
7 | GTCCTACA | -0.0165
8 | ACCATGAG | -0.166
9 | CTGCGGAC | 0.165
10 | GACGCCGC | -0.221
11 | CGGACCTA | 0.42
12 | GTTCCGAA | 0.267
13 | GAATTGGA | 0.0498
14 | CCCCGACA | 0.0397
15 | ATCCGGCG | -0.00912
16 | AGATGAGC | -0.0376
17 | AAGTTGTA | 0.0914
18 | GGATCAGA | -0.0639
19 | CGAAAAGC | -0.0121
20 | CTCATAGC | -0.0832
21 | AGCGGACC | 0.00064
22 | ACTAAGTC | 0.0911
23 | GAGTGGTA | -0.0154
24 | GAGCCACC | -0.264

Row | Sequence | PBM E-score
25 | ACAAACAC | 0.185
26 | AGGTCGGA | 0.316
27 | CACCTTGC | 0.00165
28 | AAATATTT | 0.31
29 | AAATTTAG | 0.254
30 | GGGCTACC | -0.227
31 | GGCAAACA | -0.119
32 | ATCTAGGG | -0.097
33 | ACACGGAG | 0.409
34 | AAATGATA | 0.337
35 | AGTCCAAA | 0.169
36 | CTCCGCGA | 0.35
37 | GTACCGGA | 0.342
38 | TACACCCA | 0.036
39 | ATCTCGGC | 0.13
40 | ACGGTCGA | -0.135
41 | GTATAAGA | 0.103
42 | CGTAGGCA | -0.169
43 | TAATCGTA | 0.0634
44 | CTAGTTGC | -0.0129
45 | ATTCCAAT | 0.161
46 | GTCGGATA | 0.143
47 | TCCGAACA | 0.399
48 | GCCCGGGC | -0.0214

Row | Sequence | PBM E-score
49 | AACTTTAA | 0.325
50 | ATCCGTAA | 0.183
51 | AATTGGAT | 0.131
52 | CAACCCCG | 0.355
53 | AAAACTCT | 0.0523
54 | GTAACGTA | 0.0551
55 | GGCGAGCC | -0.157
56 | AAAACTTG | 0.143
57 | CTCAGCTA | -0.13
58 | CCCGTTAG | -0.0959
59 | CGGAATAA | 0.306
60 | ACGCCGCT | -0.0911
61 | ATTGCAAT | 0.0774
62 | ACATCAAT | 0.201
63 | ATTTTGCG | 0.193
64 | AAGAAATT | 0.313
65 | GATAATAA | 0.234
66 | ATCTCCCG | -0.0416
67 | AGTCCGCG | 0.435
68 | CCCCAGGC | -0.303
69 | AGGACTAC | -0.118
70 | ATCTCGGG | 0.0127
71 | CATCTGAA | 0.0794
72 | CGAGCTCG | -0.0197

Row | Sequence | PBM E-score
73 | GTTCGGAA | 0.289
74 | GCGTCTAA | -0.155
75 | CTTAACAC | -0.122
76 | TATATTAA | 0.315
77 | AGAATGCA | 0.0147
78 | AATTGACC | 0.0635
79 | AGGACATC | 0.0505
80 | CCTTCGCA | -0.178
81 | GCCCGGTA | -0.187
82 | CTCTGGTC | -0.00832
83 | CTTTCAAA | 0.302
84 | GTTGGTGA | -0.0399
85 | GAAAGGGC | 0.00203
86 | AGGAATTA | 0.137
87 | GCCGTGTA | -0.196
88 | ACCAACGC | 0.014
89 | AATTCCGT | 0.317
90 | CCTCCGCC | -0.221
91 | GGTGAGAA | 0.137
92 | CCTCCGTC | -0.0539
93 | CTCCGATA | 0.432
94 | CGAAGTCC | 0.378
